In PubChem BioAssay AID686978 (National Center for Advancing Translational Sciences (NCATS), 2013):
Hit rate of the full screen: of about 420,000 compounds, about 64,000 (15%) were called active. About 27% were inconclusive and are not listed. Not all results are given here. Values without a mark were called inactive. Calls follow the shape of the dose curve; as a rule, active = well fitted inhibition curve with a large enough effect; inconclusive = small, poorly fitted or top-dose-only effect; inactive = flat fitted curve, though single readings scatter.

experiment: qHTS for Inhibitors of human tyrosyl-DNA phosphodiesterase 1 (TDP1): qHTS in cells in absence of CPT; settings: DT40 Tdp1-/- hTDP1 cells, no CPT, ATP luminescence, 48 h; activity change, negative = growth inhibition: at 46.2 µM (top of the series); also: nearly all actives have a fitted effect of over 55% in size
Summary of the method: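 Growth kinetics read by CellTiter-Glo luminescence after ≥48 hr at 37 °C. Cells: DT40 Tdp1-/- stably carrying human TDP1, 400 per well, compound exposure in the absence of CPT (DMSO vehicle).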
% is scaled to controls: 0 for no effect and ±100 for the full control effect; potency is read from the fitted curve at half-maximal effect.

SMILES	activity change, negative = growth inhibition	Potency
Cc1cccc(C(=O)Nc2ccc(C(=O)/C=C/c3cccs3)cc2)c1	–	16.4 µM (active)
CC(C)C[C@@H]1COc2cc(N3CCC[C@@H]3CO)ccc2S(=O)(=O)N1	5.3%	–
CC(C)CC(CO)N1CCN(C(=O)c2ccc(Cl)cc2Cl)CCC1=O (stereo not given)	-11.6%	–
N#Cc1nc(/C=C/c2ccc(F)cc2)oc1NCc1ccc(F)cc1	-24.3%	–
C/C(=N\NC(=O)c1ccc(CSc2nc(C)cc(C)n2)cc1)C1CCCCC1	-16.8%	–
CCc1ccc(NC(=O)Cn2nnc(C(=O)NCc3ccc4c(c3)OCO4)c2N)cc1	-16.8%	–
COCCCNC(=O)c1c(NC(=O)c2cc(=O)c3cc(C)c(C)cc3o2)sc2c1CCCC2	-16.2%	–
COc1ccc(NC(=O)Cn2c(-c3ccc(OC)cc3)cn(-c3ccc(C)cc3)c2=O)cc1	-22.8%	–
CCOc1ccc(S(=O)(=O)N(CC(=O)O)c2ccccc2)cc1	2.09%	–
O=[N+]([O-])c1c(NCCO)cc(Sc2nc3ccccc3s2)c2nonc12	–	1.03 µM (active)
Cc1ccc(OCC(=O)Nc2ccc(S(=O)(=O)Nc3ccccn3)cc2)cc1	–	inactive
Cc1[nH]c2ccccc2c1C(=O)COC(=O)C(C)C	-19%	–
COc1ccccc1CNC(=O)c1ccc(N(C)S(=O)(=O)c2ccc(C)cc2)cc1	-10.4%	–
Cc1ccc(S(=O)(=O)N(C)C)cc1NC(=O)C1Cc2ccccc2CN1C(=O)c1ccco1 (stereo not given)	-0.334%	–
C=CCNc1cnn(-c2ccc(C)cc2)c(=O)c1Cl	-2.77%	–
COc1ccc(OCCCON2C(=O)c3ccccc3C2=O)cc1	-0.348%	–
Cn1cccc1C(C#N)c1ccccc1C#N (stereo not given)	-0.548%	–
CCC(C(=O)Nc1c(C)cccc1C)n1c(-c2cc(C)cs2)nc2ccccc21 (stereo not given)	-14.6%	–
Oc1ccccc1CNc1ncc(Br)cc1Br	-23.9%	–
CCn1c(COc2cccc(OC)c2)nnc1SCC(=O)N1CCOCC1	11.3%	–
O=C(COc1cccc2c1CCNC2=O)NC1CCCCC1	11.4%	–
C=CCN1CCN(c2ccncc2S(=O)(=O)N2CCN(C)CC2)CC1	-9.36%	–
Cc1ccc(NC(=O)CSCC(=O)Nc2sccc2C#N)cc1	1.64%	–
CC(=O)N1Cc2cc(C(=O)NCc3cccc(F)c3)nc(-c3cccc(C4=CCCCC4)c3)c2[C@H]1CCO	–	16.4 µM (active)
O=P(O)(O)C(O)c1ccc2ccccc2c1 (stereo not given)	8.08%	–
COc1ccc(N2C(=O)CC(Sc3n[nH]c(-c4ccc(C)cc4)n3)C2=O)cc1 (stereo not given)	–	10.3 µM (active)
Cc1ccc(C)c(N2CCN(S(=O)(=O)c3ccc4c(c3)C(C(C)C)C(=O)N4)CC2)c1 (stereo not given)	–	18.4 µM (active)

SMILES	activity change, negative = growth inhibition	Potency
Cc1cc(C)c(C#N)c(SCc2[nH]nc3c2C(c2ccccc2)C(C#N)=C(N)O3)n1 (stereo not given)	-2.46%	–
Cc1ccc(S(=O)(=O)N(C)C)cc1NC(=O)C(C)OC(=O)c1ccc2ccccc2n1 (stereo not given)	-0.989%	–
Cc1ccc2c(=O)cc(C(=O)NCCc3ccc(S(N)(=O)=O)cc3)oc2c1C	-26.4%	–
Cc1nn(C)cc1N1C(=O)c2cccc3c(N)ccc(c23)C1=O	-21.5%	–
COc1ccc(OCC(O)CNCCNc2nccc(C(F)(F)F)n2)cc1 (stereo not given)	-11.4%	–
C1=C(N2CCOCC2)/C(=C/c2nc3ccccc3[nH]2)CC1	–	23.1 µM (active)
CC(C)c1ccc(OCC(O)Cn2cnc3ccccc32)cc1 (stereo not given)	–	14.6 µM (active)
C#Cc1ccc([C@@H]2C=C(C(=O)O)O[C@H](OCCCCO)C2)cc1	-15.9%	–
Cn1c(SCC(=O)c2ccc(F)cc2)nnc1-c1ccccn1	-24.7%	–
COC(=O)C1=CO[C@@H](O[C@@H]2O[C@H](CO)[C@@H](O)[C@H](O)[C@H]2O)C2C1C[C@H](O)[C@@H]2C (stereo not given in full)	-10.1%	–
CN(CCc1ccccn1)C(=O)c1ccc(OC2CCN(CCc3ccccc3)CC2)cc1	-27%	–
CC(=O)Nc1ccc(S(=O)(=O)N(C)c2ccc(OCC(=O)OCC(=O)N3CCCCC3)cc2)cc1	2.05%	–
COc1ccc(C(CNC(=O)c2cccnc2SC)N2CCOCC2)cc1 (stereo not given)	–	inactive
CC(C)Cn1c(N2CCN(C(=O)/C=C/c3ccccc3)CC2)nc2ccccc21	–	9.2 µM (active)
O=c1cc(-c2ccccc2)[nH]c2cc(F)ccc12	–	1.03 µM (active)
COCC(=O)N1CCCC(C(=O)c2ccc(C(F)(F)F)cc2)C1 (stereo not given)	4.79%	–
CCN(C(=O)Cn1cc(S(=O)(=O)N2CCN(c3ccccc3F)CC2)c2ccccc2c1=O)c1ccc(C)c(C)c1	–	10.3 µM (active)
O=C(O)CCn1cc(/C=C/C(=O)c2ccc(Cl)cc2)c(-c2cccc(Br)c2)n1	–	23.1 µM (active)
O=C(NC1CC(=O)N(c2ccc(F)cc2)C1)C1CCCCC1 (stereo not given)	-0.378%	–
COCCNc1ccnc(-c2cccc(NS(C)(=O)=O)c2)n1	-7.98%	–
CCOC(=O)c1nnn2c1nc(N1CCN(c3ccccc3)CC1)c1ccccc12	–	14.6 µM (active)
Clc1ccc(-c2ncc3ccccn23)c(Cl)c1	-10.1%	–
CN(Cc1cccc2ncccc12)C(=O)CC1C(=O)NCCN1Cc1ccc(F)cc1 (stereo not given)	-8.69%	–
COc1cccc(CNc2nc3nc4c(c(=O)n3[nH]2)CCC4)c1	-4.84%	–
O=C(Nc1ccccc1)/C(=C/c1ccc([N+](=O)[O-])cc1)NC(=O)c1ccccc1	-20.7%	–
CCOc1ccc(-c2nnn(CC(=O)N3CCN(c4ccc(F)cc4)CC3)n2)cc1OCC	-10.8%	–
O=C(COc1cc2oc(=O)c3c(c2cc1Cl)CCC3)NCCCN1CCOCC1	1.09%	–

SMILES	activity change, negative = growth inhibition	Potency
O=C(NCc1ccccc1)C1CCCN(S(=O)(=O)c2cccs2)C1 (stereo not given)	-15.2%	–
O=C(NCc1ccncc1)C(=O)NCC1OCCN1S(=O)(=O)c1ccc(Br)cc1 (stereo not given)	-29.5%	–
CCOC(=O)CSc1nnc(CNC(=O)Cc2ccccc2)n1-c1ccccc1OC	-11.6%	–
Cc1ccc(Nc2nc(N)nc(CSc3nnc(C)s3)n2)cc1	-20.7%	–
COCCn1c(=O)[nH]c2cc(C(=O)NCc3cccnc3)ccc2c1=O	0.434%	–
CN(C(=O)COC(=O)c1cc(-c2ccco2)nc2ccccc12)C1CCS(=O)(=O)C1 (stereo not given)	11%	–
CC1(C)c2[nH]c3ccccc3c2C[C@H]2C(=O)N(N)CC(=O)N21	-2.67%	–
Cc1oc(-c2ccccc2F)nc1CS(=O)CC(=O)NCCN1CCCCC1C (stereo not given)	25.6%	–
COc1cccc(-c2nn(-c3ccccc3)cc2/C=C(\C#N)C(=O)NCCCn2ccnc2)c1	–	20.6 µM (active)
CNC(=O)C[C@H]1C(=O)N(Cc2ccccc2)C[C@@H]1CSC	-20.5%	–
COc1ccccc1OCC(=O)OCn1c(SC)nnc(C)c1=O	-7.86%	–
COc1cc(C(=O)Nc2ccc(OCc3cc(=O)n4ccc(C)cc4n3)cc2)cc(OC)c1OC	-9.6%	–
NC(=O)c1ccc(N2CCOCC2)nc1	22.6%	–
COc1cc(OC)c(NC(=O)c2cnc(N3CCCC3)nc2C)cc1Cl	-19.9%	–
Cc1ccc(C)c(N2CCN(C(c3ccccc3)c3nnc(-c4ccccc4)o3)CC2)c1 (stereo not given)	–	23.1 µM (active)
CC1=CCC2C(=O)N(c3cccc(C(=O)NC(C)c4ccccc4)c3)C(=O)C2C1 (stereo not given)	7.3%	–
C[C@H]1CN([C@@H](C)CO)C(=O)c2cc(-c3ccccc3F)cnc2O[C@H]1CN(C)C(=O)C1CCOCC1	4.98%	–
C=CCn1c(COc2ccccc2F)nnc1SCC(=O)N1CC(=O)Nc2ccccc21	0.578%	–
NC(=S)N/N=C/c1ccc([N+](=O)[O-])cc1	-25.5%	–
COC(=O)CNC(=O)c1ccccc1F	-46.9%	–
Cc1ccc2nc(N(CCN(C)C)C(=O)C3=COCCO3)sc2c1	14.5%	–
O=C(O)c1ccc(/C=N/NC(=S)NCc2ccccc2)cc1	3.93%	–
COc1ccc(S(=O)(=O)N2CCOCC2)c(C)c1C	0.714%	–
Cc1ccc(C(=O)COC(=O)CCCC(=O)NC2CCCCC2)cc1[N+](=O)[O-]	-10.4%	–
COC(=O)[C@@]12C[C@@H](CC(=O)NCCCCc3ccccc3)C(=O)N(CCc3ccc(OC)c(OC)c3)C1=CCC(C)(C)C2	–	20.6 µM (active)
N=c1ccn(CC(=O)NC(N)=O)c2ccccc12	-8.1%	–
CCOc1ccc(NC(=O)[C@H](C)NC(=O)C2CC(=O)N(c3ccc(OC)cc3)C2)cc1 (stereo not given in full)	33.1%	–

SMILES	activity change, negative = growth inhibition	Potency
O=C(NCCCc1ccccc1)C1CCC(CNc2c(N3CCCCC3)c(=O)c2=O)CC1 (stereo not given)	-14.4%	–
C=CCN1CC(C)/C(=N\O)CC1C (stereo not given)	-4.43%	–
CN1CCN(c2ncncc2-c2ccc(C(=O)N(C)C)cc2)CC1	2.5%	–
CC(=O)NN1C(=O)c2ccccc2NC1c1ccccc1 (stereo not given)	2.25%	–
COc1ccc(NC2CC(=O)N(C)C2=O)cc1 (stereo not given)	-6.54%	–
CSCC(=O)N1CCCC(C(=O)c2cc(F)ccc2F)C1 (stereo not given)	-24.5%	–
CCN(C(=O)Nc1cccc2ccccc12)c1ccccc1	–	20.6 µM (active)
O=C(NC1CCN(C(=S)NCc2ccco2)CC1)c1ccc(F)cc1	-16.2%	–
CCCC(=O)Nc1cc(OCC)c(NC(=O)NC2CCCCC2)cc1OCC	-4.1%	–
Cc1ccccc1NC(=O)c1cc(S(=O)(=O)Nc2cccc(C(=O)O)c2)ccc1Cl	16%	–
C/C(Cc1ccccc1)=N\NC(=O)CNC(=O)c1cccc(Br)c1	-2.1%	–
C[N+](C)(C)CCOP(=O)([O-])OC[C@H](O)CO	-9.67%	–
Cc1cccc(C)c1NC(=O)CN1C(=O)C(C)Oc2ccccc21 (stereo not given)	5.36%	–
O=C(c1ccccc1)N1CCN(c2cc(-c3ccccc3)nc3cc(-c4cccc(Cl)c4)nn23)CC1	–	14.6 µM (active)
CC(C)Nc1ccc(-n2nc3ccccc3[n+]2[O-])cc1	-25.7%	–
CCOCCCNS(=O)(=O)Cc1ccccc1	5.44%	–
COc1ccc(N(CC(=O)NCCc2ccc(Cl)cc2)S(=O)(=O)c2c(C)nn(C)c2C)cc1	–	20.6 µM (active)
CCOC(=O)[C@]12CCC=C1N(Cc1ccco1)C(=O)[C@H](CC(=O)N1CCSCC1)C2	-10.7%	–
CC(C)(C)NC(=O)COc1ccc(CNc2ccc3[nH]c(=O)[nH]c3c2)cc1	-19.9%	–
c1ccc(-c2cnc(CN3CCN(c4ccccc4)CC3)o2)cc1	-4.06%	–
COC(=O)C1=C(C)N(Cc2ccccc2)C(=NCCCOC(C)C)N[C@H]1c1ccccc1	–	10.3 µM (active)
O=C1c2ccccc2C(=O)N1c1cccc2ccccc12	-3.87%	–
COc1ccc(S(=O)(=O)N2CCN(C(C)C(=O)Nc3ccc(C(C)C)cc3)CC2)cc1 (stereo not given)	–	14.6 µM (active)
Cc1ccc2nc(N3C(=O)C(O)=C(C(=O)c4ccco4)C3c3cccc(O)c3)sc2c1 (stereo not given)	7.55%	–
